# Target: Dickkopf-related protein 1 (Homo sapiens) (UniProt O94907)
# Assay: DKK1 binders on small-molecule microarrays, primary screen, biochemical, small-molecule microarray, 635 nm fluorescence scan (AID 1106);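 also: score merges emission near 667 nm with signal to noise over three replicate slides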
# Details: DKK1 binding, higher = more signal
# Chain of Dickkopf-related protein 1 (Homo sapiens) (O94907 whole entry, looked up): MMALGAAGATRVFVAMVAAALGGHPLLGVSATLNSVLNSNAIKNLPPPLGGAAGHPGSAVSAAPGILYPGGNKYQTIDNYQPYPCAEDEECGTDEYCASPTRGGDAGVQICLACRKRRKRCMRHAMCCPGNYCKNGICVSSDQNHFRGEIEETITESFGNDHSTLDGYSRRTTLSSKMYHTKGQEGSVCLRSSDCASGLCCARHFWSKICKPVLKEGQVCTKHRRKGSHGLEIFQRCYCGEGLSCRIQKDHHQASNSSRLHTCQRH
row,SMILES,composite z-score
1,CC(C)(C)OC(=O)CC[C@]1(C(=O)N2CCCCC2)COC(c2ccc(OCCCO)cc2)=N1,-0.421
2,NC(=O)[C@H]1[C@@H]2C(=O)O[C@@H](c3ccccc3)[C@@H](c3ccccc3)N2[C@@H](c2ccc(O)cc2)[C@]12C(=O)Nc1ccc(C#CC3=CCCCC3)cc12,-0.0761
3,CN1C(=O)[C@@]2(Cc3ccccc3)N=C(c3ccc(OCCCO)cc3)O[C@H]2c2ccccc21,0.191
4,Cc1nc2cc(Br)ccc2c(=O)n1Cc1cccc(O)c1,1.16
5,Cc1ccc(N2C(=O)c3ccccc3[C@](C)(C(=O)NCc3ccccc3)[C@@H]2c2ccc(CO)cc2)nc1,0.381
6,CCCNC(=O)[C@@]1(Sc2ccc(C)cc2)CC(=O)N(C2CCCCC2)[C@@H]1c1ccc(CO)cc1I,-0.122
7,COC(=O)[C@@]1(Cc2ccc(F)cc2)[C@H]2c3cc(C(=O)N(C)C)n(Cc4c(CO)[nH]cc(C)c4=O)c3C[C@H]2CN1C(=O)c1ccccc1,-0.12
8,O=C1C2C=CC(C(O)c3ccco3)N(Nc3ccccc3)C2C(=O)N1c1ccccc1 (stereo not given),-0.555
9,C=C(COC)C(=O)CC[C@H](OC(C)=O)c1ccc(OCCO)cc1,0.722
10,COCCOC(=O)N1C(=O)[C@@]2(c3cc(C#CC4=CCCCC4)ccc31)[C@H](c1ccc(O)cc1)N1[C@H](c3ccccc3)[C@H](c3ccccc3)OC(=O)[C@H]1[C@@H]2C(=O)NC[C@H](O)c1ccccc1,0.557
11,[N-]=[N+]=NC[C@H](Cc1ccccc1)NC(=O)c1ccccc1,0.0359
12,COC(=O)[C@@]1(Cc2ccc(OC)cc2)[C@H]2c3cc(C(=O)N4CCCC4)n(Cc4ccc(OC(F)(F)F)cc4)c3C[C@H]2CN1C(=O)c1ccccc1,-0.414
13,CCC(CC)C(O)C1C=CC2C(=O)N(c3ccccc3)C(=O)C2N1Nc1ccc([N+](=O)[O-])cc1 (stereo not given),-0.351
14,COC(=O)C1N=C(c2ccc(OCCCO)cc2)N(c2ccccc2)O1 (stereo not given),0.604
15,Cc1ccccc1C(O)C1C=CC2C(=O)N(c3ccccc3)C(=O)C2N1Nc1ccc([N+](=O)[O-])cc1 (stereo not given),0.0125
16,COCC1=C2[C@@H](CCc3ccccc3)OB(O)C[C@@H]2[C@@H]2C(=O)N(C)C(=O)[C@@H]2C1,0.216
17,O=C1O[C@H](c2ccccc2)[C@H](c2ccccc2)N2[C@H]1[C@@H](C(=O)N1CCCCCCC1)[C@]1(C(=O)Nc3ccc(C#CC4(O)CCCCCC4)cc31)[C@H]2c1ccccc1OCCO,2.77
18,CCOC(=O)C1=CC[C@@H](c2ccccc2)N(S(=O)(=O)c2ccc(C)cc2)[C@H]1c1cccc(OC)c1,0.135

row,SMILES,composite z-score
1,COc1cc(C(O)C2C=CC3C(=O)N(Cc4ccccc4)C(=O)C3N2n2cnnc2)cc(OC)c1OC (stereo not given),0.134
2,COc1ccc([Si](C)(C)[C@@H]2[C@@H](CCn3cc([C@H](O)c4ccccc4)nn3)O[C@]3(C(=O)N(c4ccccc4)c4ccccc43)[C@H]2C)cc1,0.181
3,COc1cc(NN2C(C(O)c3ccccc3)C=CC3C(=O)N(C)C(=O)C32)cc(OC)c1OC (stereo not given),-0.186
4,NC(=O)N1C(=O)C2C(C1=O)C1C=C(CCCO)C2C(C2CC2)N1Cc1cccc(OC(F)(F)F)c1 (stereo not given),-0.0361
5,O=c1cccc(-c2ccc(F)cc2)o1,0.399
6,CN(C)CCCCCCNC(=O)[C@@H]1C[C@@H]2C(=O)N[C@@H](CCCCN)C(=O)N2[C@@H]1c1ccc(O)cc1,2.29
7,COCCOC(=O)N1C(=O)[C@@]2(c3cc(C#Cc4ccc(OC)cc4)ccc31)[C@H](C(=O)NC[C@H](O)c1ccccc1)[C@H]1C(=O)O[C@H](c3ccccc3)[C@H](c3ccccc3)N1[C@@H]2c1ccc(OCCO)cc1,0.324
8,CC(C)C(=C=CC[C@@H](O)c1cccc(OCCO)c1)C[C@@H](O)c1ccccn1,0.0852
9,C=C(CCCC)C(=O)CC[C@H](OC(C)=O)c1ccc(OCCO)cc1,-0.8
10,C=C(CCCC)/C(=C/C[C@H](OC(C)=O)c1ccc(OCCO)cc1)c1cc(C(=O)OC)ccc1OC,-0.304
11,COc1cc2c(cc1O)C(c1ccc(CN3CCCC3)cc1)N(C)CC2 (stereo not given),-0.622
12,CC(C)[Si]1(C(C)C)OCc2cc(-c3ccc(-c4ccc(Cl)c(Cl)c4)o3)nc(CCc3ccccc3)c21,0.32
13,[N-]=[N+]=Nc1ccccc1[C@@H]1OC(c2ccc(OCCCO)cc2)=N[C@]1(Cc1ccccc1)C(=O)NCc1ccccc1,0.0944
14,C=C(C)[C@@H]1CC=C(C(O)C2C=CC3C(=O)N(c4ccccc4)C(=O)C3N2Nc2ccc(C#N)cc2)CC1 (stereo not given in full),-0.0273
15,CCOC(=O)C1=C[C@@H](C(C)(C)C)N(S(=O)(=O)c2ccc(C)cc2)[C@H]1c1ccc(C)cc1,0.541
16,CCOC(=O)C[C@H]1[C@H](OC(=O)c2ccccc2-c2ccccc2)[C@@H](NC(=O)c2ccccc2)c2cc(OCCCO)ccc2N1C(=O)c1ccccc1,0.169
17,O=C1C2C=CC(C(O)C=Cc3ccc([N+](=O)[O-])cc3)N(Nc3ccccc3)C2C(=O)N1c1ccccc1 (stereo not given),0.419

# Source: PubChem BioAssay
